Experimental data published in article PMC5540273 (PLoS ONE, 2017).

Columns and labels:
Conditions in all cases: concentration: 1 μM, replicates: in singlicate; n = 1
[1] = tested on: DAPK2
[2] = tested on: DAPK3
[3] = tested on: T1, DCAMKL1
T1 construct: gene DCLK1

[4] = tested on: T2, DCAMKL2
T2 construct: gene DCLK2

[5] = tested on: T3, DCAMKL3
T3 construct: gene DCLK3

[6] = tested on: DDR1
[7] = tested on: DDR2
[8] = tested on: T4, DLK
T4 construct: gene MAP3K12

[9] = tested on: T5, DMPK2
T5 construct: gene CDC42BPG

[10] = tested on: DMPK
[11] = tested on: T6, DRAK1
T6 construct: gene STK17A

[12] = tested on: T7, DRAK2
T7 construct: gene STK17B

[13] = tested on: DYRK1A
[14] = tested on: DYRK1B
[15] = tested on: DYRK2
[16] = tested on: EGFR
[17] = tested on: EIF2AK1
[18] = tested on: EPHA1
[19] = tested on: EPHA2
[20] = tested on: EPHA3
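Further: KINOMEscan kinase panel screen.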

SMILES | %Inh [1] [%] | %Inh [2] [%] | %Inh [3] [%] | %Inh [4] [%] | %Inh [5] [%] | %Inh [6] [%] | %Inh [7] [%] | %Inh [8] [%] | %Inh [9] [%] | %Inh [10] [%] | %Inh [11] [%] | %Inh [12] [%] | %Inh [13] [%] | %Inh [14] [%] | %Inh [15] [%] | %Inh [16] [%] | %Inh [17] [%] | %Inh [18] [%] | %Inh [19] [%] | %Inh [20] [%]
Cc1cccc(-c2nc(Nc3ccc4[nH]ncc4c3)c3ccccc3n2)n1 [GW857175] | 20 | 28 | 0 | 14 | 0 | 39 | 17 | 0 | 72 | 4 | 13 | 10 | 24 | 11 | 40 | 0 | 5 | 12 | 1 | 0
Cc1nnc(-c2ccc3occ(-c4ccc(S(C)=O)cc4)c3c2)[nH]1 (centres unmarked) | 5 | 10 | 0 | 0 | 0 | 0 | 5 | 0 | 6 | 0 | 26 | 41 | 19 | 7 | 45 | 0 | 0 | 0 | 0 | 0
Cc1cccc(-c2cc(Nc3ccncc3)c3ccccc3n2)n1 [GSK223675] | 0 | 9 | 3 | 0 | 1 | 9 | 0 | 0 | 7 | 0 | 0 | 0 | 8 | 0 | 18 | 17 | 0 | 4 | 0 | 0
NC(=O)c1nnc2ccccc2c1N | 10 | 6 | 9 | 30 | 0 | 0 | 11 | 18 | 0 | 0 | 41 | 33 | 29 | 16 | 39 | 0 | 0 | 14 | 10 | 0
COC(=O)c1c(-c2ccccc2)c2cc(OC)ccc2c(=O)n1Cc1ccccc1 | 2 | 6 | 12 | 7 | 0 | 81 | 50 | 9 | 0 | 0 | 0 | 22 | 0 | 12 | 0 | 0 | 5 | 0 | 3 | 9
Clc1cc(Cl)cc(Nc2ccnc(Nc3cc(Cl)cc(Cl)c3)n2)c1 [GSK175726] | 19 | 23 | 0 | 0 | 0 | 6 | 24 | 11 | 18 | 0 | 0 | 6 | 0 | 19 | 0 | 38 | 0 | 54 | 46 | 21
COc1ccc(C2=C(Nc3cccc(C(=O)O)c3)C(=O)NC2=O)cc1 [SB-390765] | 5 | 0 | 32 | 0 | 0 | 0 | 19 | 0 | 12 | 4 | 19 | 7 | 9 | 0 | 20 | 0 | 11 | 7 | 9 | 11
Cc1cc(NCC(c2ccccc2)c2ccccc2)nc(NCc2ccc(C(F)(F)F)cc2)n1 [GW497681] | 0 | 0 | 0 | 11 | 0 | 0 | 20 | 39 | 1 | 0 | 0 | 0 | 0 | 0 | 3 | 10 | 0 | 0 | 3 | 0
Cc1cc(N2Cc3ccccc3C2)nc(Nc2ccc(S(=O)(=O)N3CCOCC3)cc2)n1.Cl [GSK1669917] | 5 | 100 | 21 | 0 | 0 | 0 | 9 | 2 | 1 | 0 | 17 | 0 | 11 | 19 | 0 | 23 | 0 | 0 | 19 | 0
O=C1NC(=O)C(N2CCc3ccccc32)=C1c1ccccc1Cl [SB-373598] | 23 | 4 | 10 | 0 | 11 | 12 | 14 | 0 | 12 | 26 | 0 | 0 | 18 | 0 | 6 | 25 | 0 | 10 | 27 | 12
